High-throughput results from PubChem.
This excerpt belongs to a sample that is enriched for hits.
nsP2pro primary: blocks chikungunya virus nsP2 protease peptide cleavage | AID 1964107 | Potency, µM (top dose mostly 24.9 µM), for inactives: top-dose activity change, negative = inhibition, hits mostly inhibitors | FRET peptide cleavage, nsP2pro, fluorescence 1 h | Q8JUX6 | hit rate 1.1% among 31,000; further: nearly all actives have a fitted effect of over 60% in size
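FRET cleavage of 2.5 uM peptide 2 by 150 nM CHIKV protease domain at pH 8.0 (Tris, Tween 20). Compounds at 7 concentrations (up to 25 uM) preincubated 15 min. Fluorescence read after 1 h at room temperature.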
CHIKV nsP2 cell: inhibits CHIKV nsP2 protease in cells | shares compounds with nsP2pro primary | Potency, µM (top dose mostly 51.1 µM), for inactives: at the top dose activity change, negative = inhibition, most hits filed as inhibitors | cell-based CHIKV nsP2 protease reporter assay | hit rate 10% among 450; further: nearly all actives have a fitted effect of over 70% in size
CHIKV NSP2 FL: full-length CHIKV NSP2 protease inhibition, selectivity; shares compounds with nsP2pro primary; Full-length CHIKV NSP2 protease enzymatic counterscreen; Potency, µM (titrated, usually from 50.7 µM), without a hit: top-dose activity change, negative = inhibition, usual class: inhibitors; hit rate 39% among 410; AID 1964101; further: nearly all actives have a fitted effect of over 65% in size
Furin counter: selectivity counter-screen for CHIKV nsP2 protease inhibitors: human furin; shares compounds with nsP2pro primary; hit rate 6% among 410; Recombinant human furin enzymatic counterscreen, fluorogenic substrate; AID 1964102; Potency, µM (top dose mostly 50.6 µM), for the others: at the top dose activity change, negative = inhibition, usual class: inhibitors
NS23 peptide cs: selectivity test for CHIKV nsP2 protease inhibitors: endogenous NS2/3 peptide; shares compounds with nsP2pro primary; Purified CHIKV nsP2 protease, endogenous NS2/3 peptide cleavage; Potency, µM (top dose mostly 51 µM), for inactives: at the highest dose activity change, negative = inhibition, usual class: inhibitors; hit rate 34% among 410; AID 1964103; further: nearly all actives have a fitted effect of over 55% in size
Papain cs: selectivity counter-screen for CHIKV nsP2 protease inhibitors: papain; purified papain protease activity, enzymatic inhibition; shares compounds with nsP2pro primary; AID 1964104; hit rate 5% among 410; Potency, µM (highest dose often 51 µM), for inactives: at the top dose activity change, negative = inhibition, most hits filed as inhibitors
Target sequence (P00784 whole entry, looked up): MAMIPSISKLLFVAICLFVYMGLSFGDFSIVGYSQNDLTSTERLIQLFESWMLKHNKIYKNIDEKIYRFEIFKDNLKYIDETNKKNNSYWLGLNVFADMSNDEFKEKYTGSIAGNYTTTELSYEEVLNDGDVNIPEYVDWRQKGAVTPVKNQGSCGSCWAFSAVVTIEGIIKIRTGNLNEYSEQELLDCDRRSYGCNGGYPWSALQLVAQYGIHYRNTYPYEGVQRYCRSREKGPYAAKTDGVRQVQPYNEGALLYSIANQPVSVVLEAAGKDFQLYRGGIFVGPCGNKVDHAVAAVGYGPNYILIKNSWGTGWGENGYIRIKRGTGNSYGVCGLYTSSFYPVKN
nsP2pro confirm: confirmation of CHIKV nsP2 protease inhibitors; hit rate 43% among 410; AID 1964105; shares compounds with nsP2pro primary; CHIKV nsP2 protease enzymatic activity, qHTS; Potency, µM (doses to about 25.5 µM), without a hit: top-dose activity change, negative = inhibition, usual class: inhibitors; further: nearly all actives have a fitted effect of over 75% in size
HCV NS3 counter: HCV NS3/4A protease inhibition, counterscreen; shares compounds with nsP2pro primary; HCV NS3/4A protease biochemical counterscreen; Potency, µM (titrated, usually from 50.9 µM), actives largely listed as inhibitors; hit rate 20% among 410; AID 1964106; further: nearly all actives have a fitted effect of over 55% in size
Starred values were filed as active, the others as inactive; i = inactive; ? = inconclusive; [ ] = dose if it differs, or a comment. The call rests on the fitted dose curve. On the % scale 0 is the no-effect control and ±100 the full control effect; potency means the concentration at half of the fitted maximal effect.

SMILES | nsP2pro primary | others
CCCCCCN(CCC(=O)NCCc1ccccc1)C(=O)c1cc(C)oc1C | -19.4%
O=C(Nc1ccc(-c2ccnc(Nc3ccc(N4CCOCC4)cc3)n2)cc1)[C@@H]1CCCN1 | 109.6%
CCCCN(C)C(=O)Cn1nc(-c2ccc(F)cc2)ccc1=O | -7.9%
CCCc1ccc(-c2csc(NC(=O)c3ccncc3NS(=O)(=O)c3ccc(C)cc3)n2)cc1 | -10.6%
CN(C)C(=S)SSC(=S)N(C)C | 2.79µM* | CHIKV nsP2 cell=25.1µM*;CHIKV NSP2 FL=9.19µM*;Furin counter=-11.0%;NS23 peptide cs=9.19µM*;Papain cs=-10.6%;nsP2pro confirm=1.59µM*;HCV NS3 counter=i
Cc1ccc(C(=O)Nc2ccc(CN3CCN(C)CC3)c(C(F)(F)F)c2)cc1C#Cc1cnc2[nH]ncc2c1 | 66.7%
C[C@H]1C[C@H]2[C@H]3CCC4=CC(=O)C=C[C@]4(C)[C@@]3(F)[C@@H](O)C[C@]2(C)[C@@]1(OC(=O)c1ccccc1)C(=O)CO | 4.0%
CC1(C)OC(=O)CC(O)C2(C)C1CC(=O)C1(C)C2C(O)CC2(C)C(c3ccoc3)OC(=O)C3OC321 (centres undefined) | ? | CHIKV nsP2 cell=9.9%[17.6 µM];CHIKV NSP2 FL=-18.8%[17.3 µM];Furin counter=-4.7%[17.3 µM];NS23 peptide cs=-9.8%[17.2 µM];Papain cs=-6.1%[17.2 µM];nsP2pro confirm=-16.3%[8.62 µM];HCV NS3 counter=i
CC(Cc1ccncc1)Nc1nccc(-c2cnn(-c3ccccc3)c2)n1 (centres undefined) | i
O=C[C@H](O)[C@@H](O)[C@H](O)CO | -3.2%
COc1ccccc1NC(=O)c1c(NCc2ccc(OC)c(OC)c2OC)sc2c1CCC2 | -23.5%
C=CC(=O)Nc1cc(Nc2nccc(-c3c[nH]c4ccccc34)n2)c(OC)cc1N(C)CCN(C)C | 59.2%
O=c1oc2c3c(ccc2c2ccccc12)OCN(Cc1ccc(Cl)cc1)C3 | ? | CHIKV nsP2 cell=206.0%;CHIKV NSP2 FL=?;Furin counter=?;NS23 peptide cs=?;Papain cs=-3.8%;nsP2pro confirm=4.49µM*;HCV NS3 counter=i
O=C(Nc1ccc(N2CCC(N3CCCCC3)CC2)c(C(=O)O)c1)c1ccc(Br)cc1 | 33.6%
Cc1ccsc1CN(C)c1ncnc2ccc(-c3ccc(CO)o3)cc12 | 10µM* | CHIKV nsP2 cell=25.9µM*;CHIKV NSP2 FL=?;Furin counter=-8.7%;NS23 peptide cs=?;Papain cs=-8.3%;nsP2pro confirm=2.8%;HCV NS3 counter=23.1µM*
O=C(CC1C(=O)OCCN1Cc1ccccc1)Nc1cccc(C(F)(F)F)c1 (centres undefined) | -15.7%
CC(C)n1nc(-c2ccc(NC(=O)Nc3cccc(C(F)(F)F)c3)cc2)c2c(N)ncnc21 | -4.4%
CNS(=O)(=O)Cc1ccc2[nH]cc(CCN(C)C)c2c1 | -19.1%
CCCCCCCC(=O)N[C@H](CN1CCCC1)[C@H](O)c1ccc2c(c1)OCCO2 | -7.4%
CC(=O)OC[C@@]12C(=O)C[C@@H](C)[C@]3(C[C@@H](c4ccoc4)O[C@H]3OC(C)=O)[C@H]1CCC[C@]21CO1 | 12.0%[10 µM]
CN1Cc2ccccc2NC(=O)C12CCNC2 (centres undefined) | -15.9%[39.2 µM]
CN[C@H]1C(=O)N[C@@H]2Cc3ccc(cc3)Oc3cc4cc(c3O[C@@H]3O[C@H](C(=O)O)[C@@H](O)[C@H](O)[C@H]3NC(=O)CCCCCCCCC(C)C)Oc3ccc(cc3Cl)[C@@H](O)[C@@H]3NC(=O)[C@H](NC(=O)[C@@H]4NC(=O)[C@@H](NC2=O)c2cc(cc(O)c2Cl)Oc2cc1ccc2O)c1ccc(O)c(c1)-c1c(O[C@H]2O[C@H](CO)[C@@H](O)[C@H](O)[C@@H]2O)cc(O)cc1[C@@H](C(=O)NCCCN(C)C)NC3=O | 32.1%[10 µM]
CCCCCCCC/C=C/CCCCCCCC(=O)O | -23.7%
